Test results reported in PubChem BioAssay AID651650 (Sanford-Burnham Center for Chemical Genomics, 2012).

Each compound was assayed against Neuropilin-1 (Homo sapiens) (UniProt O14786) (assay: NRP-1 b1b2 CendR peptide binding inhibitors, dose response, biochemical, FP and AlphaScreen panel (AID 651650)). Conditions: NRP-1 b1b2 / RPARPAR peptide binding, FP or AlphaScreen; run 1, at 100 µM (top of the series).
Neuropilin-1 (Homo sapiens), sequence (O14786 whole entry, looked up): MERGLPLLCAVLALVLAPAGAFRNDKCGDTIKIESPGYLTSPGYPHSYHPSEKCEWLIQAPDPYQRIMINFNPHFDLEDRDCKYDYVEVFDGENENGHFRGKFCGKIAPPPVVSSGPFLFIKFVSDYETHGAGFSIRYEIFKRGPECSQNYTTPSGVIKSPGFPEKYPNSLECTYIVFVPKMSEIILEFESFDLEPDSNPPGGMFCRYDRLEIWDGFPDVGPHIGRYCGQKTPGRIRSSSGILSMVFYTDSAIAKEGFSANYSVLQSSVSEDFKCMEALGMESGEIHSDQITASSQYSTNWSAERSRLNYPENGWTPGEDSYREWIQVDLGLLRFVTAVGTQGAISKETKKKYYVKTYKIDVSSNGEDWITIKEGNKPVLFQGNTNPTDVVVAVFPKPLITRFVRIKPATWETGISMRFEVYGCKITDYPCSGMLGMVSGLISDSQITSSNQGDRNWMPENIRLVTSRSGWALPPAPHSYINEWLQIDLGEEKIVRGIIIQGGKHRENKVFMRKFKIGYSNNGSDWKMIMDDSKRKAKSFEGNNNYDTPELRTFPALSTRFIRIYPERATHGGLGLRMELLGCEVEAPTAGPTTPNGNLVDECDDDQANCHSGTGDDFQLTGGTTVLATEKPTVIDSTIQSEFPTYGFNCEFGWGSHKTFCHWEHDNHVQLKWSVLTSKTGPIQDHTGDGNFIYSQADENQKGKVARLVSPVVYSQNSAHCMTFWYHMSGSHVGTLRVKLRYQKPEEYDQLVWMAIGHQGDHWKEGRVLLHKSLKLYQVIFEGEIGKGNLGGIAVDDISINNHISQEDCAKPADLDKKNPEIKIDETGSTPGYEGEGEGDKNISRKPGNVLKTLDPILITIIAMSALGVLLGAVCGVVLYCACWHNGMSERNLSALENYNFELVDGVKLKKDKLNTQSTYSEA
`O=[N+]([O-])c1ccc(Cc2ccncc2)cc1` showed an inhibition of 15.9%.
With `COc1ccc(-c2csc(Nc3cccnc3)n2)cc1` the inhibition was 47.6%.
For `CCC1CCCCN1CCCNC(=O)C1CCCN(S(=O)(=O)N2CC(C)CC(C)C2)C1` (centres undefined), the inhibition was 60.7%.
`O=C(O)c1cccc(N2C(=O)c3cc([N+](=O)[O-])cc4cc([N+](=O)[O-])cc(c34)C2=O)c1` was tested, and the inhibition was 32.7%.
With `Cc1ccccc1OCC1Cc2c(nc(N)c(C#N)c2N)O1` (centres undefined) the inhibition was -18.4%.
`CCN(CC)C(=O)c1cccc(-c2csc(C(NC(C)=O)c3cccc(OC)c3)n2)c1` (centres undefined) was tested, and the inhibition was 18.7%.
`CCCCN(c1ccccc1)S(=O)(=O)c1ccc2c(c1)CCN2C(=O)CCC(=O)O` gave an inhibition of 8.36%.
Work on `COc1ccc2c(c1OC)CN1CCc3cc4c(cc3[C@@H]1[C@@H]2O)OCO4` yielded an inhibition of -3.65%.
For `CCCNC(=S)Nc1cccc(C(F)(F)F)c1`, the inhibition was -8.06%.
`O=C(COc1ccc(Br)cc1CO)Nc1ccc(F)cc1` was tested, and the inhibition was -9.04%.
Work on `CCOC(=O)[C@]12CCCC=C1N(CCC1=CCCCC1)C(=O)[C@H](CC(=O)NCC13CC4CC(CC(C4)C1)C3)C2` yielded an inhibition of 20.7%.
`CCOC(=O)C1=CCN(S(=O)(=O)c2ccccc2Br)C1c1ccccc1` (centres undefined) showed an inhibition of 35.1%.
Work on `CCOc1ccccc1N1CCN(C(=O)c2ccncc2)CC1` yielded an inhibition of -22.8%.
For `OCC1OC(n2cnc3c(/C=C(\O)c4ccccc4)ncnc32)C(O)C1O` (centres undefined), the inhibition was 3.57%.
Compound `Cc1ccc(COn2c(-c3ccc(Cl)cc3Cl)nc3ncccc32)cc1` has an inhibition of 7.33%.
With `O=C(NC1CC1)c1ccc(COc2ccc(F)cc2)o1` the inhibition was 23.1%.
Compound `O=C(NCCCN1CCCCCC1)c1ccc(CS(=O)(=O)Cc2ccccc2F)o1` has an inhibition of 40.3%.
In the case of `O=C1CCCN1CCCNC(=S)Nc1ccc(Cl)cc1Cl`, the inhibition is reported as 19.7%.
With `O=C(NCCOC(=O)c1ccccc1)c1ccccc1` the inhibition was 72.3%.
Work on `CC1(c2ccccc2)CC(C)(C)n2c(O)c(C3=NC(=S)NC3=O)c3cccc1c32` (centres undefined) yielded an inhibition of 12.3%.
In the case of `O=C(NCc1ccccc1)c1ccc(N2CCC3(CC2)CC(c2ccc(Cl)cc2)=NO3)c([N+](=O)[O-])c1`, the inhibition is reported as 69.3%.
In the case of `COCc1cccc(-c2csc(C(C)(O)c3ccccc3)n2)c1` (centres undefined), the inhibition is reported as 25.6%.
`COc1ccc(C(=O)N2CCC(C(=O)NCc3ccccn3)CC2)cc1` showed an inhibition of 20.9%.
`COc1ccccc1N1CCN(C2CCCN(C(=O)Cn3cccn3)C2)CC1` (centres undefined) showed an inhibition of 38.2%.
Work on `O=C(CSc1nc2ccccc2n1Cc1ccccc1Cl)N/N=C/c1ccccc1C(=O)O` yielded an inhibition of 84.6%.
For `Cc1ccccc1-n1ncc2c1CC(C)(C)CC2NC(=O)c1ccncc1` (centres undefined), the inhibition was 28.1%.
Work on `CN(C)/N=C/c1ccc(Sc2ccc([N+](=O)[O-])cc2[N+](=O)[O-])o1` yielded an inhibition of 55.1%.
For `CCOC(=O)Cc1csc(NC(=O)CSc2ncnc3c2cnn3-c2ccccc2Cl)n1`, the inhibition was 11.5%.
In the case of `O=C(O)c1ccccc1SCC(=O)N1CCCCC1`, the inhibition is reported as 52.9%.
With `CCOC(=O)Cc1cnc(NC(=O)NC(C(=O)OCC)(c2ccccc2)C(F)(F)F)s1` (centres undefined) the inhibition was 99.2%.
`COc1cccc(-c2ccc3c(c2)N(Cc2ccccc2OC)C(=O)C(C)S3)c1` (centres undefined) was tested, and the inhibition was -18.6%.
`CCc1ccc(NC(=O)CCn2nc(C)c(S(=O)(=O)N3CCCCC3)c2C)cc1` gave an inhibition of 51.9%.
`CCc1cccc(NC(=O)CCc2c(C)nn(-c3ccc(N4CCOCC4)nn3)c2C)c1` showed an inhibition of 75.8%.
Work on `CCc1ccc(NS(=O)(=O)c2c(C(=O)N3CCCCCC3)c(C)n(C)c2C)cc1` yielded an inhibition of 31.1%.
Compound `CNC(=O)Nc1ccccc1C(=O)NCc1ccccc1` has an inhibition of 25.7%.
Compound `Cc1cc2c(cc1C)NC(c1nc3ccccc3[nH]1)C1=C(CC(C)(C)CC1=O)N2` (centres undefined) has an inhibition of 20.6%.
`COc1ccc(Nc2nc(-c3cccnc3)nc3ccccc23)cn1` was tested, and the inhibition was 68.3%.
`O=S(=O)(c1ccccc1)c1nc(-c2ccc(F)cc2)oc1N1CCOCC1` gave an inhibition of 24.8%.
`COC(=O)c1c(NC(=O)CN(c2ccccc2)S(C)(=O)=O)sc2c1CCCC2` gave an inhibition of 84%.
